Assay results as given in PubChem BioAssay AID1159580 (chemical genetic matrix, 2015).
Screen size: about 5,500 compounds; about 2,000 (36%) were called active. Inconclusive results (about 18%) are left out. No stated cut-off is given here; in the data, active means normalized growth mostly below about 0.91 (no sharp cut-off); inconclusive means no clear call, values can overlap the other calls; inactive means mostly above about 0.92. The list shows a part of the results.

Test: chemical genetic growth profiling, strain panel (AID 1159580);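 further: tested at 20 µM; growth read once vehicle control cultures reached saturation at 30 °C; 1 = growth at the plate median or of vehicle wells; lower values mean less growth of the strain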
Conditions: growth OD

Measured: normalized growth

COc1ccc(C2C(=O)c3ccccc3C2=O)cc1
inactive: S. cerevisiae deletion strains, locus YJR066W, strain TOR1, hits give low values 0.897 | S. cerevisiae deletion strains, locus YJR075W, strain HOC1, hits give low values 0.983 | S. cerevisiae deletion strains, locus YKL009W, strain mrt4, hits give low values 0.958 | S. cerevisiae deletion strains, locus YKL068W, hits give low values 0.987 | S. cerevisiae deletion strains, locus YKL085W, strain MDH1 (second series), hits give low values 0.983 | S. cerevisiae deletion strains, locus YKL085W, strain MDH1, hits give low values 0.983 | S. cerevisiae deletion strains, locus YKL160W, strain elf1, hits give low values 0.998 | S. cerevisiae deletion strains, locus YKR001C, strain vps1, hits give low values 1 | S. cerevisiae deletion strains, locus YKR026C, strain gcn3, hits give low values 0.96 | S. cerevisiae deletion strains, locus YKR091W, strain srl3, hits give low values 1.01 | S. cerevisiae deletion strains, locus YLL001W, strain dnm1, hits give low values 0.997 | S. cerevisiae deletion strains, locus YLL026W, hits give low values 0.966 | S. cerevisiae deletion strains, locus YLL041C, strain sdh2, hits give low values 0.982 | S. cerevisiae deletion strains, locus YLR027C, strain aat2, hits give low values 0.997 | S. cerevisiae deletion strains, locus YLR039C, strain RIC1, hits give low values 0.993 | S. cerevisiae deletion strains, locus YLR058C, strain SHM2, hits give low values 0.993 | S. cerevisiae deletion strains, locus YLR102C, strain apc9, hits give low values 0.989 | S. cerevisiae deletion strains, locus YLR221C, strain rsa3, hits give low values 1 | S. cerevisiae deletion strains, locus YLR258W, strain gsy2, hits give low values 1.01 | S. cerevisiae deletion strains, locus YLR262C, strain YPT6 (second series), hits give low values 0.987 | S. cerevisiae deletion strains, locus YLR262C, strain YPT6, hits give low values 1.01 | S. cerevisiae deletion strains, locus YLR268W, strain sec22, hits give low values 1.01 | S. cerevisiae deletion strains, locus YLR320W, strain mms22, hits give low values 1.02 | S. cerevisiae deletion strains, locus YLR330W, strain CHS5, hits give low values 1 | S. cerevisiae deletion strains, locus YLR342W, strain FKS1 (second series), hits give low values 1.02 | S. cerevisiae deletion strains, locus YLR342W, strain FKS1, hits give low values 1 | S. cerevisiae deletion strains, locus YLR357W, strain rsc2, hits give low values 1.09 | S. cerevisiae deletion strains, locus YLR370C, strain arc18, hits give low values 1 | S. cerevisiae deletion strains, locus YLR371W, strain rom2, hits give low values 1.01 | S. cerevisiae deletion strains, locus YLR384C, strain iki3, hits give low values 0.992 | S. cerevisiae deletion strains, locus YLR418C, strain cdc73, hits give low values 0.957 | S. cerevisiae deletion strains, locus YML016C, strain PPZ1, hits give low values 1.01 | S. cerevisiae deletion strains, locus YML032C, strain rad52, hits give low values 1.01 | S. cerevisiae deletion strains, locus YML120C, strain ndi1, hits give low values 0.992 | S. cerevisiae deletion strains, locus YML124C, strain tub3, hits give low values 0.994 | S. cerevisiae deletion strains, locus YMR058W, strain fet3, hits give low values 0.979 | S. cerevisiae deletion strains, locus YMR078C, strain ctf18, hits give low values 0.99 | S. cerevisiae deletion strains, locus YMR125W, strain sto1, hits give low values 0.994 | S. cerevisiae deletion strains, locus YMR129W, hits give low values 0.972 | S. cerevisiae deletion strains, locus YMR205C, strain PFK2, hits give low values 1.01 | S. cerevisiae deletion strains, locus YMR223W, strain ubp8, hits give low values 0.976 | S. cerevisiae deletion strains, locus YMR231W, strain pep5, hits give low values 1.02 | S. cerevisiae deletion strains, locus YMR307W, strain GAS1, hits give low values 1.04 | S. cerevisiae deletion strains, locus YNL067W, strain RPL9B, hits give low values 0.932 | S. cerevisiae deletion strains, locus YNL071W, strain lat1, hits give low values 0.986 | S. cerevisiae deletion strains, locus YNL128W, strain TEP1, hits give low values 0.977 | S. cerevisiae deletion strains, locus YNL153C, strain GIM3, hits give low values 0.997 | S. cerevisiae deletion strains, locus YNL183C, strain NPR1, hits give low values 0.882 | S. cerevisiae deletion strains, locus YNL209W, strain ssb2, hits give low values 0.992 | S. cerevisiae deletion strains, locus YNL233W, strain BNI4, hits give low values 1 | S. cerevisiae deletion strains, locus YNL248C, strain rpa49, hits give low values 1.05 | S. cerevisiae deletion strains, locus YNL250W, strain rad50, hits give low values 0.987 | S. cerevisiae deletion strains, locus YNL271C, strain bni1, hits give low values 0.983 | S. cerevisiae deletion strains, locus YNL298W, strain CLA4, hits give low values 0.976 | S. cerevisiae deletion strains, locus YNL307C, strain MCK1, hits give low values 1.01 | S. cerevisiae deletion strains, locus YNL322C, strain KRE1 (second series), hits give low values 0.961 | S. cerevisiae deletion strains, locus YNR049C, strain mso1, hits give low values 0.982 | S. cerevisiae deletion strains, locus YNR052C, strain pop2, hits give low values 0.987 | S. cerevisiae deletion strains, locus YOL012C, strain htz1 0.937 | S. cerevisiae deletion strains, locus YOL147C, strain pex11, hits give low values 0.992 | S. cerevisiae deletion strains, locus YOR001W, strain rrp6, hits give low values 1.02 | S. cerevisiae deletion strains, locus YOR061W, strain CKA2, hits give low values 0.999 | S. cerevisiae deletion strains, locus YOR069W, strain VPS5, hits give low values 0.997 | S. cerevisiae deletion strains, locus YOR070C, strain gyp1, hits give low values 1 | S. cerevisiae deletion strains, locus YOR080W, strain dia2, hits give low values 1.02 | S. cerevisiae deletion strains, locus YOR083W, strain WHI5, hits give low values 1.01 | S. cerevisiae deletion strains, locus YOR106W, strain vam3, hits give low values 1.04 | S. cerevisiae deletion strains, locus YOR136W, strain idh2, hits give low values 0.984 | S. cerevisiae deletion strains, locus YOR144C, strain elg1, hits give low values 0.997 | S. cerevisiae deletion strains, locus YOR184W, strain ser1, hits give low values 0.998 | S. cerevisiae deletion strains, locus YOR231W, strain MKK1, hits give low values 0.878 | S. cerevisiae deletion strains, locus YOR265W, strain rbl2, hits give low values 0.995 | S. cerevisiae deletion strains, locus YOR270C, strain vph1, hits give low values 1.07 | S. cerevisiae deletion strains, locus YOR290C, strain snf2, hits give low values 1 | S. cerevisiae deletion strains, locus YOR316C, strain cot1, hits give low values 0.983 | S. cerevisiae deletion strains, locus YPL051W, strain arl3, hits give low values 1.03 | S. cerevisiae deletion strains, locus YPL078C, strain atp4, hits give low values 1 | S. cerevisiae deletion strains, locus YPL106C, strain sse1, hits give low values 1.03 | S. cerevisiae deletion strains, locus YPL240C, strain hsp82, hits give low values 0.984 | S. cerevisiae deletion strains, locus YPR119W, strain clb2, hits give low values 0.998 | S. cerevisiae deletion strains, locus YPR141C, strain kar3, hits give low values 0.977 | S. cerevisiae deletion strains, locus YPR163C, strain tif3, hits give low values 0.995 | S. cerevisiae deletion strains, locus YPR167C, strain met16, hits give low values 0.998 | S. cerevisiae deletion strains, strain wtn01, hits give low values 0.991 | S. cerevisiae strains, strain wild type, hits give low values 1
active: S. cerevisiae deletion strains, locus YLR113W, strain HOG1, hits give low values 0.767 | S. cerevisiae deletion strains, locus YPL256C, strain CLN2, hits give low values 0.817
